From PubChem
Efflux pump mplx – inhibitors of Candida antifungal efflux pumps expressed in yeast; S. cerevisiae Candida pump triplex, Nile Red efflux; inhibition, % at 10 µM; 330,000 compounds, 0.44% hits; AID 485275;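 active = plate passing quality check with inhibition over a set limit, or well fluorescence over plate mean plus 4 SD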;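 also: Nile Red retained in pooled yeast measured as flow cytometry median fluorescence; 0% = buffer negative control and 100% = Enniatin B positive control; higher means more Nile Red kept so more efflux inhibition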
RPL19A TOR yeast – modulators of TOR pathway RPL19A-GFP in S. cerevisiae. S. cerevisiae RPL19A-GFP strain, flow cytometry, 3 h; active compounds read low. 330,000 compounds, 0.3% hits. percent response vs DMSO, % at 10 µM. AID 2025;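 active = percent response vs DMSO below 50%; inconclusive = fewer than 70 events counted for the yeast strain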;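 also: median channel GFP fluorescence of the barcoded RPL19A-GFP strain; ratio of sample median GFP to plate DMSO average so 100% = DMSO; lower means less RPL19A-GFP as with rapamycin TOR inhibition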
CIT2-GFP yeast – modulators of TOR pathway CIT2-GFP in S. cerevisiae; S. cerevisiae CIT2-GFP strain, flow cytometry, 3 h; 100 means same as DMSO wells; GFP response vs DMSO, % at 10 µM; 320,000 compounds, 0.065% hits; AID 2029;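 active = GFP response relative to DMSO above a set limit, near the screen mean plus 3 SD, cut at about 150% in these data; inconclusive = Fewer than 70 cells measured for a yeast strain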;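 also: ratio of well median GFP fluorescence to mean of DMSO wells on the plate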
MEP2-GFP yeast – modulators of TOR pathway MEP2-GFP in S. cerevisiae; S. cerevisiae MEP2-GFP strain, flow cytometry GFP, 3 h; 100% = DMSO control level; GFP response vs DMSO, % at 10 µM; 330,000 compounds, 0.51% hits; AID 2016;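 active = GFP response versus DMSO above a set limit, roughly screen mean plus 3 SD, cut at about 180% in these data; inconclusive = fewer than 70 cells counted for a yeast strain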;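 also: median GFP fluorescence of the barcode-gated MEP2-GFP cells per well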
LAP4 TOR yeast – alters LAP4-GFP fluorescence in TOR pathway yeast screen; S. cerevisiae LAP4-GFP multiplex, flow cytometry GFP, 3 h; median GFP as percent of DMSO wells; GFP response vs DMSO, % at 10 µM; 320,000 compounds, 0.34% hits;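 active = GFP response vs DMSO above a set limit, about the screen mean plus 3 SD, cut at about 150% in these data; inconclusive = under 70 cell events counted for the yeast strain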
AGP1 TOR yeast – yeast TOR pathway AGP1-GFP modulation; S. cerevisiae AGP1-GFP multiplex flow cytometry, 3 h; GFP as percent of DMSO wells; GFP response vs DMSO, % at 10 µM; 320,000 compounds, 0.02% hits;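 active = GFP response relative to DMSO above a set limit, near screen average plus 3 SD, cut at about 150% in these data; inconclusive = fewer than 70 cells counted for the yeast strain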;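 also: median GFP channel fluorescence of the gated AGP1 strain per well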
Active calls of the source: *; [ ] = another dose, or the depositor's remark. In the library only some 1.3% were active in any assay of this set; here they are far more common.

How did O=[N+]([O-])c1ccc(O)c(NC(=S)Nc2ccccc2)c1 do in these assays?
Efflux pump mplx: 0; RPL19A TOR yeast: 90; CIT2-GFP yeast: inconclusive; MEP2-GFP yeast: 313*[may fluoresce violet]; LAP4 TOR yeast: 78; AGP1 TOR yeast: 22

What do the screens show for `CCN(CC)c1ccc(/C=C/C(=O)C2C(=O)C=C(C)OC2=O)cc1` (configuration not stated)?
Efflux pump mplx: 7.6*; RPL19A TOR yeast: 138; CIT2-GFP yeast: inconclusive; MEP2-GFP yeast: 462*[may fluoresce violet]; LAP4 TOR yeast: 429*[may fluoresce violet]; AGP1 TOR yeast: 68

What do the screens show for `COCCn1c(C)cc(O)c(C(=O)Nc2cccc(Cl)c2)c1=O`?
Efflux pump mplx: 0; RPL19A TOR yeast: 61; CIT2-GFP yeast: inconclusive; MEP2-GFP yeast: 191*[may fluoresce violet]; LAP4 TOR yeast: 98; AGP1 TOR yeast: 17

Results for N#Cc1c(NCCCO)nc(-c2ccco2)c2c1CCCC2 ?
Efflux pump mplx: 1; RPL19A TOR yeast: 93; CIT2-GFP yeast: inconclusive; MEP2-GFP yeast: 243*[may fluoresce violet]; LAP4 TOR yeast: 103; AGP1 TOR yeast: 17

How did Cc1ccc(-n2nc(C)c3c(C)c(CCC(=O)O)c(C)nc32)cc1 do in these assays?
Efflux pump mplx: 0; RPL19A TOR yeast: 105; CIT2-GFP yeast: 134; MEP2-GFP yeast: 185*; LAP4 TOR yeast: 151*; AGP1 TOR yeast: 91

How did CCOCCCn1c(=N)c(S(=O)(=O)c2ccccc2)cc2c(=O)n3cc(C)ccc3nc21 do in these assays?
Efflux pump mplx: 0; RPL19A TOR yeast: 87; CIT2-GFP yeast: inconclusive; MEP2-GFP yeast: 176*[may fluoresce violet]; LAP4 TOR yeast: 95; AGP1 TOR yeast: 15

How did Cc1ccc(CCN2CC(C(=O)NCCCN(C)Cc3ccccc3)CC2=O)cc1 (configuration not stated) do in these assays?
Efflux pump mplx: 0; RPL19A TOR yeast: 97; CIT2-GFP yeast: 100; MEP2-GFP yeast: 188*; LAP4 TOR yeast: 86; AGP1 TOR yeast: 99

How did COc1ccc(Cl)cc1NC(=O)C[n+]1cccc(C)c1 do in these assays?
Efflux pump mplx: 0; RPL19A TOR yeast: inconclusive; CIT2-GFP yeast: inconclusive; MEP2-GFP yeast: inconclusive; LAP4 TOR yeast: inconclusive; AGP1 TOR yeast: inconclusive

Results for CC(=O)NCC(=O)NC(C(=O)Nc1ccc2c(c1)OCCO2)c1ccc(C)cc1 (configuration not stated) ?
Efflux pump mplx: 0; RPL19A TOR yeast: 40*[may fluoresce violet]; CIT2-GFP yeast: inconclusive; MEP2-GFP yeast: inconclusive; LAP4 TOR yeast: inconclusive; AGP1 TOR yeast: inconclusive

How did O=C(NCc1ccccc1CN1CCCCC1)c1ccccc1N1CCCC1=O do in these assays?
Efflux pump mplx: 0; RPL19A TOR yeast: 99; CIT2-GFP yeast: 98; MEP2-GFP yeast: 100; LAP4 TOR yeast: 96; AGP1 TOR yeast: 104

Results for Cc1cc(C(F)(F)F)cc(NNC(=O)NC(=O)c2ccccc2Cl)n1 ?
Efflux pump mplx: 0; RPL19A TOR yeast: 95; CIT2-GFP yeast: 88; MEP2-GFP yeast: 95; LAP4 TOR yeast: 102; AGP1 TOR yeast: 97

What do the screens show for `CN(C(=O)Nc1ccc(Cl)cc1Cl)C1CCCC1`?
Efflux pump mplx: 0; RPL19A TOR yeast: 106; CIT2-GFP yeast: 94; MEP2-GFP yeast: 114; LAP4 TOR yeast: 112; AGP1 TOR yeast: 100

What do the screens show for `COc1ccc(NS(=O)(=O)c2cccc(C(=O)OCC(=O)NC3CC3)c2)cc1`?
Efflux pump mplx: -1; RPL19A TOR yeast: 104; CIT2-GFP yeast: 88; MEP2-GFP yeast: 100; LAP4 TOR yeast: 82; AGP1 TOR yeast: 90

How did Cc1ccc(-c2nnc(Nc3ccc(CC(N)=O)cc3)c3ccccc23)cc1S(N)(=O)=O do in these assays?
Efflux pump mplx: 1.7*; RPL19A TOR yeast: 105; CIT2-GFP yeast: 100; MEP2-GFP yeast: 99; LAP4 TOR yeast: 91; AGP1 TOR yeast: 103

What do the screens show for `COc1ccc(CNC(=O)CCC(=O)Nc2nnc(C(F)(F)F)s2)cc1`?
Efflux pump mplx: 0; RPL19A TOR yeast: 95; CIT2-GFP yeast: 161*[may fluoresce green]; MEP2-GFP yeast: 103; LAP4 TOR yeast: 104; AGP1 TOR yeast: 119

How did C=CCN1CC(=O)N2C(C)c3[nH]c4ccccc4c3C[C@H]2C1=O (some centres not stated) do in these assays?
Efflux pump mplx: 0; RPL19A TOR yeast: 52; CIT2-GFP yeast: inconclusive; MEP2-GFP yeast: 226*[may fluoresce violet]; LAP4 TOR yeast: 65; AGP1 TOR yeast: inconclusive
